Results taken from PubChem BioAssay AID1159580 (chemical genetic matrix, 2015).
Where “and” joins values, the source holds several entries; their conditions need not be identical. Equal values may be shown once. Out of some 5,500 compounds screened, about 2,000 (36%) were called active. Inconclusive results (about 18%) are left out. Rule as the data show it: active = normalized growth mostly below about 0.91 (no sharp cut-off); inconclusive = no clear call, values can overlap the other calls; inactive = mostly above about 0.92. Some of the results follow.

Assay: chemical genetic growth profiling, strain panel (AID 1159580);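 also: tested at 20 µM; growth read once vehicle control cultures reached saturation at 30 °C; 1 = growth at the plate median or of vehicle wells; lower values mean less growth of the strain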
Conditions: growth OD

Measured: normalized growth

Cc1c(OCC(F)(F)F)ccnc1CS(=O)c1nc2ccccc2[nH]1 (stereo not given)
inactive: S. cerevisiae deletion strains, locus YJR075W, strain HOC1, active compounds read low 0.948 and 0.981 | S. cerevisiae deletion strains, locus YKL009W, strain mrt4, active compounds read low 0.991 | S. cerevisiae deletion strains, locus YKL068W, active compounds read low 0.997 | S. cerevisiae deletion strains, locus YKL085W, strain MDH1 (second series), active compounds read low 0.939 | S. cerevisiae deletion strains, locus YKL085W, strain MDH1, active compounds read low 0.939 | S. cerevisiae deletion strains, locus YKL160W, strain elf1, active compounds read low 1.01 | S. cerevisiae deletion strains, locus YKL190W, strain CNB1, active compounds read low 0.987 | S. cerevisiae deletion strains, locus YKR001C, strain vps1, active compounds read low 0.914 | S. cerevisiae deletion strains, locus YKR026C, strain gcn3, active compounds read low 1 | S. cerevisiae deletion strains, locus YKR091W, strain srl3, active compounds read low 1.01 | S. cerevisiae deletion strains, locus YLL001W, strain dnm1, active compounds read low 1.01 | S. cerevisiae deletion strains, locus YLL026W, active compounds read low 1.02 | S. cerevisiae deletion strains, locus YLL041C, strain sdh2, active compounds read low 1.01 | S. cerevisiae deletion strains, locus YLR027C, strain aat2, active compounds read low 1.01 | S. cerevisiae deletion strains, locus YLR039C, strain RIC1, active compounds read low 0.985 | S. cerevisiae deletion strains, locus YLR058C, strain SHM2, active compounds read low 0.966 | S. cerevisiae deletion strains, locus YLR102C, strain apc9, active compounds read low 1 | S. cerevisiae deletion strains, locus YLR221C, strain rsa3, active compounds read low 1 | S. cerevisiae deletion strains, locus YLR258W, strain gsy2, active compounds read low 1.02 | S. cerevisiae deletion strains, locus YLR262C, strain YPT6 (second series), active compounds read low 1.05 | S. cerevisiae deletion strains, locus YLR262C, strain YPT6, active compounds read low 0.998 | S. cerevisiae deletion strains, locus YLR320W, strain mms22, active compounds read low 1.01 | S. cerevisiae deletion strains, locus YLR330W, strain CHS5, active compounds read low 0.987 | S. cerevisiae deletion strains, locus YLR342W, strain FKS1 (second series), active compounds read low 0.926 | S. cerevisiae deletion strains, locus YLR342W, strain FKS1, active compounds read low 1.04 | S. cerevisiae deletion strains, locus YLR357W, strain rsc2, active compounds read low 1.01 | S. cerevisiae deletion strains, locus YLR370C, strain arc18, active compounds read low 1.02 | S. cerevisiae deletion strains, locus YLR371W, strain rom2, active compounds read low 0.989 | S. cerevisiae deletion strains, locus YLR384C, strain iki3, active compounds read low 1.02 | S. cerevisiae deletion strains, locus YML016C, strain PPZ1, active compounds read low 0.979 | S. cerevisiae deletion strains, locus YML032C, strain rad52, active compounds read low 0.93 | S. cerevisiae deletion strains, locus YML120C, strain ndi1, active compounds read low 1.02 | S. cerevisiae deletion strains, locus YML124C, strain tub3, active compounds read low 0.997 | S. cerevisiae deletion strains, locus YMR058W, strain fet3, active compounds read low 1.01 | S. cerevisiae deletion strains, locus YMR078C, strain ctf18, active compounds read low 0.989 | S. cerevisiae deletion strains, locus YMR125W, strain sto1, active compounds read low 1.02 | S. cerevisiae deletion strains, locus YMR129W, active compounds read low 1.02 | S. cerevisiae deletion strains, locus YMR205C, strain PFK2, active compounds read low 1.04 | S. cerevisiae deletion strains, locus YMR223W, strain ubp8, active compounds read low 0.981 | S. cerevisiae deletion strains, locus YMR231W, strain pep5, active compounds read low 1.02 | S. cerevisiae deletion strains, locus YMR263W, strain SAP30, active compounds read low 0.97 and 0.99 | S. cerevisiae deletion strains, locus YMR307W, strain GAS1, active compounds read low 0.907 | S. cerevisiae deletion strains, locus YNL067W, strain RPL9B, active compounds read low 0.958 | S. cerevisiae deletion strains, locus YNL071W, strain lat1, active compounds read low 1.01 | S. cerevisiae deletion strains, locus YNL128W, strain TEP1, active compounds read low 0.974 | S. cerevisiae deletion strains, locus YNL153C, strain GIM3, active compounds read low 0.956 | S. cerevisiae deletion strains, locus YNL175C, strain NOP13, active compounds read low 0.996 | S. cerevisiae deletion strains, locus YNL197C, strain WHI3, active compounds read low 0.998 | S. cerevisiae deletion strains, locus YNL209W, strain ssb2, active compounds read low 1.01 | S. cerevisiae deletion strains, locus YNL224C, strain SQS1, active compounds read low 0.993 | S. cerevisiae deletion strains, locus YNL233W, strain BNI4, active compounds read low 0.941 | S. cerevisiae deletion strains, locus YNL248C, strain rpa49, active compounds read low 1.02 | S. cerevisiae deletion strains, locus YNL250W, strain rad50, active compounds read low 0.902 | S. cerevisiae deletion strains, locus YNL322C, strain KRE1 (second series), active compounds read low 1.02 | S. cerevisiae deletion strains, locus YNL322C, strain KRE1, active compounds read low 0.998 | S. cerevisiae deletion strains, locus YNR049C, strain mso1, active compounds read low 1.01 | S. cerevisiae deletion strains, locus YNR052C, strain pop2, active compounds read low 0.98 | S. cerevisiae deletion strains, locus YOL006C, strain TOP1, active compounds read low 0.989 | S. cerevisiae deletion strains, locus YOL012C, strain htz1 0.898 | S. cerevisiae deletion strains, locus YOL147C, strain pex11, active compounds read low 0.965 | S. cerevisiae deletion strains, locus YOR001W, strain rrp6, active compounds read low 1.02 | S. cerevisiae deletion strains, locus YOR061W, strain CKA2, active compounds read low 0.992 | S. cerevisiae deletion strains, locus YOR069W, strain VPS5, active compounds read low 0.989 | S. cerevisiae deletion strains, locus YOR070C, strain gyp1, active compounds read low 1.02 | S. cerevisiae deletion strains, locus YOR080W, strain dia2, active compounds read low 1.01 | S. cerevisiae deletion strains, locus YOR083W, strain WHI5 (second series), active compounds read low 0.966 | S. cerevisiae deletion strains, locus YOR083W, strain WHI5, active compounds read low 1.01 | S. cerevisiae deletion strains, locus YOR106W, strain vam3, active compounds read low 0.991 | S. cerevisiae deletion strains, locus YOR136W, strain idh2, active compounds read low 0.979 | S. cerevisiae deletion strains, locus YOR144C, strain elg1, active compounds read low 0.977 | S. cerevisiae deletion strains, locus YOR184W, strain ser1, active compounds read low 0.881 | S. cerevisiae deletion strains, locus YOR231W, strain MKK1, active compounds read low 0.91 | S. cerevisiae deletion strains, locus YOR265W, strain rbl2, active compounds read low 1.02 | S. cerevisiae deletion strains, locus YOR270C, strain vph1, active compounds read low 1.06 | S. cerevisiae deletion strains, locus YOR290C, strain snf2, active compounds read low 1.01 | S. cerevisiae deletion strains, locus YOR316C, strain cot1, active compounds read low 0.988 | S. cerevisiae deletion strains, locus YPL051W, strain arl3, active compounds read low 0.993 | S. cerevisiae deletion strains, locus YPL055C, strain LGE1, active compounds read low 0.955 and 0.953 | S. cerevisiae deletion strains, locus YPL078C, strain atp4, active compounds read low 1.02 | S. cerevisiae deletion strains, locus YPL106C, strain sse1, active compounds read low 1.01 | S. cerevisiae deletion strains, locus YPL240C, strain hsp82, active compounds read low 1.02 | S. cerevisiae deletion strains, locus YPL241C, strain CIN2, active compounds read low 1 | S. cerevisiae deletion strains, locus YPR119W, strain clb2, active compounds read low 0.996 | S. cerevisiae deletion strains, locus YPR141C, strain kar3, active compounds read low 1.01 | S. cerevisiae deletion strains, locus YPR163C, strain tif3, active compounds read low 0.976 | S. cerevisiae deletion strains, locus YPR167C, strain met16, active compounds read low 0.988 | S. cerevisiae deletion strains, strain wtn01, active compounds read low 0.95 | S. cerevisiae strains, strain wild type, active compounds read low 0.972
active: S. cerevisiae deletion strains, locus YLR113W, strain HOG1, active compounds read low 0.581 | S. cerevisiae deletion strains, locus YLR268W, strain sec22, active compounds read low 0.826 | S. cerevisiae deletion strains, locus YLR418C, strain cdc73, active compounds read low 0.828 | S. cerevisiae deletion strains, locus YNL183C, strain NPR1, active compounds read low 0.789 | S. cerevisiae deletion strains, locus YNL271C, strain bni1, active compounds read low 0.913 | S. cerevisiae deletion strains, locus YNL298W, strain CLA4, active compounds read low 0.834 | S. cerevisiae deletion strains, locus YNL307C, strain MCK1, active compounds read low 0.872
